Sampled rows, rich in hits. Any-hit rate of the full collection: about 0.92%.
AMA1-RON2 inh: AMA1-RON2 (P. falciparum) interaction inhibition | hit rate 0.2% among 360,000 | AID 720542 | Potency, µM (top dose mostly 58.2 µM), for inactives: top-dose activity change, negative = inhibition, hits mostly inhibitors | AlphaScreen AMA1-biotinylated RON2 peptide binding;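 also: 0% = vehicle wells and -100% = peptide control; nearly all actives have a fitted effect of over 45% in size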
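AMA1 (3D7) with his tag at 25 nM final met compounds first, then biotinylated RON2 peptide at 25 nM; detection used donor plus acceptor beads, 10 µg/mL apiece, read by AlphaScreen after 30 min at room temperature.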
LmPK inhibitor: inhibitors of Leishmania mexicana pyruvate kinase; Q27686; purified LmPK, Kinase-Glo ATP luminescence, 1 h; Potency, µM (series often up to 57.5 µM), inactives show at the highest dose activity change, negative = inhibition, hits mostly inhibitors; hit rate 0.37% among 290,000; AID 1721; also: % is scaled to controls: 0 for no effect and ±100 for the full control effect
Target sequence (Q27686 whole entry, looked up): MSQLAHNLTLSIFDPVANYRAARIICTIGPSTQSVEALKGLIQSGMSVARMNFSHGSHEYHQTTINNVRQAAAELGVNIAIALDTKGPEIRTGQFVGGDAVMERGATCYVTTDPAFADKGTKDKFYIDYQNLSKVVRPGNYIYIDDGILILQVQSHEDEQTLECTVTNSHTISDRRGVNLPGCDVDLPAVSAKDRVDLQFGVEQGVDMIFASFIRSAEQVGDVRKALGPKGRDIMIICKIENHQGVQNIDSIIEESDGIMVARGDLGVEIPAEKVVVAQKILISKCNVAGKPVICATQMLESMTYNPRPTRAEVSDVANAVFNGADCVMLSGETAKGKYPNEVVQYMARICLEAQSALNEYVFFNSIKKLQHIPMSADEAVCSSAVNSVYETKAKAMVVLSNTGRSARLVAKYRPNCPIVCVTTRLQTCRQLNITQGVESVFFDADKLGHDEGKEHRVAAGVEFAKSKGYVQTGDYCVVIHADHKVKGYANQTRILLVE
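Screened at intermediate enzyme activity to detect both inhibitors and activators: LmPK at 0.1 nM, with a 0.5 nM enzyme column as activation reference. PEP 0.5 mM, ADP 0.1 mM; ATP detected by luminescence after 1 h.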
NS1 function inh: blocks influenza NS1 protein function | Potency, µM (top dose mostly 46.1 µM), without a hit: at the highest dose activity, positive = more growth | hit rate 0.4% among 270,000 | AID 2326; calls by dose curve; also: actives are rising curves; nearly all actives have a fitted effect of over 50% in size
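A cell-based growth assay was used: compounds that relieve NS1-induced slow growth of budding yeast raise OD600. Assay medium was yeast nitrogen base with ammonium sulphate and -URA supplement, pH 6.0, with 2% galactose.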
RE007 growth inh: less growth of the S. pombe RE007 Vpr strain. Potency, µM (highest dose often 92.2 µM), inactives show top-dose activity change, negative = less growth, hits mostly inhibitors. AID 651644. S. pombe RE007 Vpr strain, BacTiter-Glo ATP luminescence, 24 h. hit rate 0.21% among 360,000; active = well fitted falling curve with a large enough effect; inconclusive = small, poorly fitted or top-dose-only effect; inactive = no such curve, though single readings can be large or run the other way; also: % is scaled to controls: 0 for no effect and ±100 for the full control effect; nearly all actives have a fitted effect of over 50% in size
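Fission yeast strain RE007, carrying one chromosomally integrated HIV-1 vpr copy, was seeded at OD 0.01 in PMG+AL medium with 23 nL pinned compound. After 24 h at 30 °C and 99% humidity, viability was read by BacTiter-Glo luminescence.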
Tb PYK inh: T. brucei pyruvate kinase inhibition. Potency, µM (highest dose often 76.8 µM), for the others: at the top dose activity, negative = inhibition, hits mostly inhibitors. TbPYK enzyme, Kinase-Glo Plus ATP luminescence, 45 min. hit rate 0.12% among 410,000; also: % is scaled to controls: 0 for no effect and ±100 for the full control effect; nearly all actives have a fitted effect of over 50% in size
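Activity of T. brucei pyruvate kinase was followed by Kinase-Glo Plus luminescence after the enzyme reacted 45 min at room temperature with 130 uM ADP (final) and substrate. Test compounds were added before ADP at multiple concentrations.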
Numbers without * were called inactive; ? = inconclusive; . = no result given; [ ] = remark or other dose. Unless noted, calls follow the shape of the dose curve; as a rule, active = well fitted curve in the direction sought with a large enough effect; inconclusive = small, poorly fitted or top-dose-only effect, or another doubt; inactive = no such curve, though single readings can be large; an effect the other way counts as inactive or inconclusive. Potency is read from the fitted curve at half-maximal effect.

SMILES | AMA1-RON2 inh | LmPK inhibitor | NS1 function inh | RE007 growth inh | Tb PYK inh
CCc1nc2ccc(C(=O)NC3CCN(Cc4ccccc4)CC3)cn2c1N(C)Cc1ccc(N(C)C)cc1 | 22µM* | . | . | ? | 3%
Oc1ccc2ccccc2c1N=Nc1ccccn1 | 10µM* | -14% | -181% | 35µM* | -4%
S=C(Nc1ccc(Oc2ccccc2)cc1)NC1CCCCCC1 | -1%[11.6 µM] | 3% | -25% | 2% | 4%
Nc1ccccc1S[C@@H](C[N+](=O)[O-])c1ccc2c(c1)OCO2 | . | . | -28% | . | .
O=Nc1c(-c2ccccc2)cc2ccccn12 | 6% | -6% | 10% | 13µM* | -2%
C/C(=C\C(=O)Nc1ccccc1C(=O)O)c1ccc2ccccc2c1 | . | . | . | . | -3%
CCCCS(=O)(=O)N1CCc2nc(-c3ccccc3)c3c(c2C1)CO[C@@H](C)C3 | . | -2%[11.5 µM] | . | . | .
Cc1ccc(NC(=O)N2CCc3ccccc32)cc1 | 3% | 25µM* | -6% | ? | -26%
Cc1ccc(-c2c(C(=O)N3CCN(c4cccc(C)c4)C(C)C3)oc(=O)c3ccccc23)cc1 (stereo unspecified) | . | . | . | . | -1%
COc1cc(OC)cc(C(=O)NCc2ccc3c(c2)CCN3C(=O)c2ccccc2)c1 | . | . | . | . | 9%
S=c1[nH]nc(CCc2nc3ccccc3[nH]2)n1-c1ccccc1 | 52% | -12% | 10% | 1% | ?
C[C@@H]1CC[C@@H]2N(C1)C[C@H]1[C@@](O)([C@H](O)C[C@]3(O)[C@H]4CC[C@H]5[C@]6(O)O[C@]4(C[C@]13O)[C@@]5(C)CC[C@@H]6O)[C@@]2(C)O | . | . | -5% | . | .
O=S(=O)(O)c1cccc(N=Nc2c(O)ccc3ccccc23)c1 | -25% | ? | 2% | -20% | -12%
COc1ccc(OC)c(/C=N/n2c(-c3n[nH]c4c3CCC4)n[nH]c2=S)c1 | 105% | -10% | 3% | 3% | 3.5µM*
Cc1ccc2c(c1)C(N1CCCC1=O)CC(c1ccco1)N2 (stereo unspecified) | -7% | 11µM* | -72% | ? | ?
O=S(=O)(c1cc(O)ccc1O)c1cccc2c(S(=O)(=O)c3cc(O)ccc3O)cccc12 | 8.9µM* | . | . | 12% | ?
CN(C)c1ccc(N=Nc2ccccc2C(=O)OCC(=O)Nc2ccccc2C(F)(F)F)cc1 | 14µM* | -4% | ? | -7% | 4%
CCc1ccc2oc(-c3cccc(N)c3)nc2c1 | -8% | ? | -66% | 10µM* | -7%
CCCCN(CCCC)C1=C(C(=O)c2ccccc2)N(CC)S(=O)(=O)c2ccccc21 | . | . | . | . | -2%
COC(=O)C1=C(C(=O)OC)[C@@H]2N(Cc3ccccc3)c3ccccc3[C@@]23C[C@@H](C(=O)OC)N(S(=O)(=O)c2ccc(C#N)cc2)C3=N1 | . | 4%[11.5 µM] | . | . | .
CCCCCCCCCCCCCC[n+]1ccc(C)cc1 | . | . | . | . | 5%
Nc1ncnc2c1ncn2[C@@H]1O[C@H](COP(=O)(O)OP(=O)(O)OP(=O)(O)O)[C@@H](O)[C@H]1O | 19% | . | . | 3.2µM* | -20%
COC(=O)C1=C(C(=O)OC)[C@@H]2N(C)c3ccc(OC)cc3[C@@]23C[C@@H](C(=O)OC)N(S(=O)(=O)c2ccc(C#N)cc2)C3=N1 | . | 0%[11.5 µM] | . | . | .
Nc1ccc(N=Nc2ccccc2)c2cccnc12 | 20µM* | 1% | 10% | -22% | -11%
CCCCCCC(=O)N(O)C1CC(=O)N(c2ccc(F)cc2)C1=O (stereo unspecified) | -7% | 1% | -84% | 6.3µM* | ?
SMILES | AMA1-RON2 inh | LmPK inhibitor | NS1 function inh | RE007 growth inh | Tb PYK inh
CC(=O)Oc1cc2cccc(OC(C)=O)c(=O)c2c(OC(C)=O)c1OC(C)=O | 1.8µM* | -5% | -59% | ? | -3%
Nc1nc(SCc2ccccc2[N+](=O)[O-])c2[nH]cnc2n1 | . | . | 0% | . | .
CCN(CC)c1ccc(NC2=C(Cl)C(=O)c3ccccc3C2=O)cc1 | 6.3µM* | ? | -13% | ? | -19%
CCN(CC)c1ccc(/C=N/n2c(-c3ccccc3Br)n[nH]c2=S)cc1 | 20% | -17% | 7% | 10% | -13%
O=C1C(Cl)=C(NCc2ccco2)C(=O)c2ccccc21 | -7% | . | . | 20µM* | -8%
Oc1ccc2ccccc2c1N=Nc1ccccc1F | 10µM* | -5% | 2% | -15% | 0%
Cc1ccc(-n2c(-c3cccc(C)c3)n[nH]c2=S)cc1 | 65% | 8.9µM* | 2% | 2% | 2.8µM*
NS(=O)(=O)c1ccc(N/C=C\C(=O)c2ccc(F)cc2)cc1 | -13% | -16% | -1% | -21% | -6%
CCCCc1nc2c(c3c1C[C@H](C)OC3)CN(C(=O)Cc1cccs1)CC2 | . | -6%[11.5 µM] | . | . | .
CCc1ccc(C(=O)C(C)OC(=O)CNS(=O)(=O)c2ccc(C)cc2)cc1 (stereo unspecified) | -10% | . | . | 9% | -11%
CN(C)c1ccc(N/C=C/C(=O)c2ccc(F)cc2)cc1 | -29% | 14µM* | 5% | -19% | ?
C[C@H]1[C@@H]2Cc3ccc(O)cc3[C@]1(C)CCN2CCc1ccccc1 | . | . | . | . | -5%[157 µM]
COc1cc(CC(C)N)c(OC)cc1C (stereo unspecified) | . | . | . | . | -9%[157 µM]
COc1cc(C(=O)Nc2ccc(O)cc2)ccc1OC(C)=O | 14% | ? | -2% | 1% | 0%
O=C(CCN1CCN(C(=O)c2ccccc2)CC1)c1ccc(Br)cc1 | 5% | -2% | 7% | 28µM* | 0%
Cc1oc(=O)c(NC(=O)c2ccc(Cl)cc2)cc1C(=O)c1ccccc1 | -1% | -1% | -97% | 28µM* | ?
C=C1NC(=O)c2cc(CN(C)c3ccc(C(=O)N[C@@H](CCC(=O)O)C(=O)O)s3)ccc2N1 | . | . | . | . | 9%
COc1ccc(CCN2C(=O)C=CC2=O)cc1OC | 16% | . | . | 5.6µM* | ?
COc1ccc(/C=N/n2c(-c3n[nH]c4c3CCC4)n[nH]c2=S)cc1 | 80% | -19% | 1% | 0% | ?
NC(=O)C1CCN(C2CC(=O)N(c3ccc(F)c(Cl)c3)C2=O)CC1 (stereo unspecified) | -9% | -6% | -147% | 10µM* | 1%
COc1ccc(C(=O)Nc2ccc(C)cn2)c(OC)c1 | -6% | 14µM* | -51% | ? | -18%
S=c1[nH]nc(Cc2cccc3ccccc23)n1-c1ccccc1 | -7% | 14µM* | -3% | 11% | 5µM*
N#C/C(N=Nc1ccccc1O)=N\Nc1ccccc1O | -15% | . | . | 11µM* | ?
COc1ccc(C(=O)Nc2ccccc2C(=O)NCc2cccnc2)cc1OC | 8% | 0% | -3% | 5% | 2%
Cc1oc(=O)c(NC(=O)c2ccccc2)cc1C(=O)c1ccccc1 | 14% | -12% | -107% | 20µM* | -20%
Cc1csc(NC(=O)CSc2ccc(-c3ccccn3)nn2)n1 | 32µM* | 7% | . | -16% | -3%
